From paper PMC7862700, “An all-to-all approach to the identification of sequence-specific readers for epigenetic DNA modifications on cytosine” come the findings set out here.

Common to all, as to test: DAPPL (digital affinity profiling via proximity ligation, sequencing); 10 mM Tris-HCl pH 7.5, 50 mM NaCl, 1 mM DTT, 4% glycerol, room temperature, 30 min; GST-TFs on glutathione beads, 16-mer random dsDNA library, 0.1% formaldehyde crosslink after washing; high values mean tight binding
Holding throughout (details): protein: recombinant; tags: N-terminal GST; dsDNA, one strand shown

In one assay the target is T1, ERF (Homo sapiens, UniProt P50548 1-548).
T1 sequence: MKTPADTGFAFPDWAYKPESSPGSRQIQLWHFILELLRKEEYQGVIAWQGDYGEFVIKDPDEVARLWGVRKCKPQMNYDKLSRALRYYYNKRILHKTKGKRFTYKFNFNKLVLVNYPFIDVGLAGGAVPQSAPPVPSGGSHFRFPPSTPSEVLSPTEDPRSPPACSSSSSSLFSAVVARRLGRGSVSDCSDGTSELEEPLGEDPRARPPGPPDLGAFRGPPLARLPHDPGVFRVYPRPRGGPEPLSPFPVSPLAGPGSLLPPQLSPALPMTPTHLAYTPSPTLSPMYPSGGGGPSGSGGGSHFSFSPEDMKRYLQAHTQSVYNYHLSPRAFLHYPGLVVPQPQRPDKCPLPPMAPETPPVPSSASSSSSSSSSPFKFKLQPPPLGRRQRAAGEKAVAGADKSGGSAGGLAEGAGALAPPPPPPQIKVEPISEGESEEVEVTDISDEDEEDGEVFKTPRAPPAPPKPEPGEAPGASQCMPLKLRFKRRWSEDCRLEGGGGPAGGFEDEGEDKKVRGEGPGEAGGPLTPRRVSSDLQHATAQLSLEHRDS
Summed up: (§1)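 Human transcription factors carrying a GST fusion were produced in yeast, bound to glutathione beads, tagged with DNA barcodes and pooled together with a tag-only sample. Each pool was held with 200 nmole of a random double-stranded 16-mer DNA library in Tris/NaCl/DTT/glycerol buffer for 30 min at room temperature, then washed, crosslinked in 0.1% formaldehyde, proximity-ligated with BsaI/T4 ligase (1 h, 37 °C), PCR-amplified and sequenced on an Illumina NextSeq500. Binding signal is the read frequency of each hexamer for a given factor divided by its frequency in the tag-only sample.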

A further assay concerns the target T2, ETV3L (Homo sapiens, UniProt Q6ZN32 1-361).
T2 sequence: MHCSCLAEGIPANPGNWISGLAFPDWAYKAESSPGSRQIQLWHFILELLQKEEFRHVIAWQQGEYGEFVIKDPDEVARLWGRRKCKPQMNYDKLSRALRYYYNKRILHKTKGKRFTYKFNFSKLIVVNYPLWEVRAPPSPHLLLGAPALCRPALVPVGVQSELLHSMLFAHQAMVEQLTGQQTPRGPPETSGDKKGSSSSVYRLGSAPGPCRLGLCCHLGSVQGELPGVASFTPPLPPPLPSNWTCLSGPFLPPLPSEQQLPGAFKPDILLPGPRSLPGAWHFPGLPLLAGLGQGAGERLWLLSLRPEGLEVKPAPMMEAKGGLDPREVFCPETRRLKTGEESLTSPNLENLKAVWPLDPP
Summed up: as §1

The target in a further assay is T3, ETS2 (Homo sapiens, UniProt P15036 1-469).
T3 sequence: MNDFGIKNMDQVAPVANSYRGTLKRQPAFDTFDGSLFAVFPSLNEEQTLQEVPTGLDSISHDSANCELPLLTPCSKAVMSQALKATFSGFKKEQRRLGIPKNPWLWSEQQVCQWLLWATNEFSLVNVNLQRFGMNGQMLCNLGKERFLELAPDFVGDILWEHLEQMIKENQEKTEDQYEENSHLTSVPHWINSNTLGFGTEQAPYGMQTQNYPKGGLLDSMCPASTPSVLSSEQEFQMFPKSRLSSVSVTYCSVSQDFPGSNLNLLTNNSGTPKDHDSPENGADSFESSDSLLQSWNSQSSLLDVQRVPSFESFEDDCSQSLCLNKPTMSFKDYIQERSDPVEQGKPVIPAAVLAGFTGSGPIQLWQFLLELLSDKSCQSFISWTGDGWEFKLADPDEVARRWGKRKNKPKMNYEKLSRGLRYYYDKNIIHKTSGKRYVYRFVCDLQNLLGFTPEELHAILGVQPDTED
In outline:
as §1

For another assay, the target named is T4, SPDEF (Homo sapiens, UniProt O95238 1-335).
T4 sequence: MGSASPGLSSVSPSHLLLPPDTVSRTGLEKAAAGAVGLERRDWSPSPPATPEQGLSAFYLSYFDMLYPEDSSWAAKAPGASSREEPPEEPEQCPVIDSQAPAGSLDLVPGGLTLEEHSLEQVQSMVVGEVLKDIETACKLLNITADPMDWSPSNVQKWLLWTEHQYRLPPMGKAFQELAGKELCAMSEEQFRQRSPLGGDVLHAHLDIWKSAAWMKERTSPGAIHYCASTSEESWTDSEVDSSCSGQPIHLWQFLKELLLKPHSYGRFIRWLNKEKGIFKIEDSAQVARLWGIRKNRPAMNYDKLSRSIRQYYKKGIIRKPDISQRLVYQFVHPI
Summed up:
as §1

Another assay has as its target T5, ETV7 (Homo sapiens, UniProt Q9Y603 1-341).
T5 sequence: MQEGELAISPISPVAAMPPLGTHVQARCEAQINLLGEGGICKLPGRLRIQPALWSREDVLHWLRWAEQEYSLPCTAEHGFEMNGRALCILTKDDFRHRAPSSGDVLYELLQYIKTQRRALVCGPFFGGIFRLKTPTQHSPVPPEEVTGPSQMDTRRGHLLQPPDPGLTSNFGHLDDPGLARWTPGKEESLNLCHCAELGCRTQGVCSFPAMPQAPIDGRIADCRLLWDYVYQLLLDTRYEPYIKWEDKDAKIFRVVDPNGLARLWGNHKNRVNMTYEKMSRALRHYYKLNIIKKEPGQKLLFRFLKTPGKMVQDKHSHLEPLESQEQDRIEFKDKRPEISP
Summed up: as §1

A further assay deals with T6, ELF5 (Homo sapiens, UniProt Q9UKW6-2 1-255).
T6 sequence: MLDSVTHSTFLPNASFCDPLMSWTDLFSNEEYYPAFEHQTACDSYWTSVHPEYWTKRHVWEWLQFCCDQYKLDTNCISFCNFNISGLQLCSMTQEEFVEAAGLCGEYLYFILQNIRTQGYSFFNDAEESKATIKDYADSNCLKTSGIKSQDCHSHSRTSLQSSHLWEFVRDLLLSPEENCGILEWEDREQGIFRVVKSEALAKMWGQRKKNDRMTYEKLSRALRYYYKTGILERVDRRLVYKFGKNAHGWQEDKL
In outline:
as §1

In the next assay the target is T7, ETV3 (Homo sapiens, UniProt P41162-2 1-143).
T7 sequence: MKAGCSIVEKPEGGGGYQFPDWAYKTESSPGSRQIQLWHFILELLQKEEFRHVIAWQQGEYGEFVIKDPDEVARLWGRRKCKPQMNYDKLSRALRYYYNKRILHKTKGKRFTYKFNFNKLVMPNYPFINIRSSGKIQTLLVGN
In outline:
as §1

Another assay concerns the target ETV6 (Homo sapiens, UniProt P41212 1-452). In outline:
as §1

ETV6, sequence (P41212 whole entry): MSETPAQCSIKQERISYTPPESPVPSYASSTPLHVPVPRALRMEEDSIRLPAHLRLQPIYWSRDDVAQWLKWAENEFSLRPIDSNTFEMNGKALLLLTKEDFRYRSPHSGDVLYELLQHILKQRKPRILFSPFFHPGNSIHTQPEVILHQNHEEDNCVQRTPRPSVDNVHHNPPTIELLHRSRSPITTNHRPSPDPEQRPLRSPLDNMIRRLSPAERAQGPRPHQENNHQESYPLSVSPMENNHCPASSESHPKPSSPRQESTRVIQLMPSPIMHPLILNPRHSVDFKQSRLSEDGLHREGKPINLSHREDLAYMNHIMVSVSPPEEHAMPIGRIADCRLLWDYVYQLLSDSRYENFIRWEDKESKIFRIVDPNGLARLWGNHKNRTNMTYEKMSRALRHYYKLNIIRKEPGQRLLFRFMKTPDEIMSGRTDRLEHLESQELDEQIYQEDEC

With CGGAAA, the binding signal is 1.77 fold enrichment (6-mer frequency, TF over GST control) with ERF; 2.05 fold enrichment (6-mer frequency, TF over GST control) in the assay with ETV3L; 2.07 fold enrichment (6-mer frequency, TF over GST control) in the assay with ETS2; 2.03 fold enrichment (6-mer frequency, TF over GST control) in the assay with SPDEF; 1.97 fold enrichment (6-mer frequency, TF over GST control) with ETV7; 2.58 fold enrichment (6-mer frequency, TF over GST control) with ELF5. The binding signal was 2.26 fold enrichment (6-mer frequency, TF over GST control) with ETV3 and 2.53 fold enrichment (6-mer frequency, TF over GST control) with ETV6.

Take CTAACG: the binding signal was 1.23 fold enrichment (6-mer frequency, TF over GST control) with ERF; 1.25 fold enrichment (6-mer frequency, TF over GST control) with ETV3L; 1.15 fold enrichment (6-mer frequency, TF over GST control) in the assay with ETS2; 1.16 fold enrichment (6-mer frequency, TF over GST control) with SPDEF; 1.26 fold enrichment (6-mer frequency, TF over GST control) with ETV7; 1.12 fold enrichment (6-mer frequency, TF over GST control) with ELF5. Also, the binding signal in the assay with ETV3 was 1.17 fold enrichment (6-mer frequency, TF over GST control); in the assay with ETV6 it was 1.16 fold enrichment (6-mer frequency, TF over GST control).

Turning to CATTCG, the binding signal with ERF is 1.21 fold enrichment (6-mer frequency, TF over GST control); with ETV3L it was 1.17 fold enrichment (6-mer frequency, TF over GST control); with ETS2, 1.17 fold enrichment (6-mer frequency, TF over GST control); in the assay with SPDEF it was 1.15 fold enrichment (6-mer frequency, TF over GST control); with ETV7, 1.18 fold enrichment (6-mer frequency, TF over GST control); with ELF5, 1.13 fold enrichment (6-mer frequency, TF over GST control). In addition, the binding signal was 1.27 fold enrichment (6-mer frequency, TF over GST control) in the assay with ETV3 and 1.27 fold enrichment (6-mer frequency, TF over GST control) in the assay with ETV6.

Take TCAAAG: the binding signal with ERF was 1.08 fold enrichment (6-mer frequency, TF over GST control); in the assay with ETV3L it was 1.12 fold enrichment (6-mer frequency, TF over GST control); with ETS2, 1.12 fold enrichment (6-mer frequency, TF over GST control); with SPDEF, 1.01 fold enrichment (6-mer frequency, TF over GST control); in the assay with ETV7 it was 1.1 fold enrichment (6-mer frequency, TF over GST control); with ELF5 it was 1.04 fold enrichment (6-mer frequency, TF over GST control). For the same sequence, the binding signal with ETV3 was 1.07 fold enrichment (6-mer frequency, TF over GST control); with ETV6, 1.09 fold enrichment (6-mer frequency, TF over GST control).

For CTGCAG, the binding signal is 1.07 fold enrichment (6-mer frequency, TF over GST control) with ERF; 1.18 fold enrichment (6-mer frequency, TF over GST control) with ETV3L; 1.18 fold enrichment (6-mer frequency, TF over GST control) with ETS2; 1.1 fold enrichment (6-mer frequency, TF over GST control) with SPDEF; 1.13 fold enrichment (6-mer frequency, TF over GST control) with ETV7; 1.09 fold enrichment (6-mer frequency, TF over GST control) with ELF5. In addition, the binding signal with ETV3 was 1.07 fold enrichment (6-mer frequency, TF over GST control); with ETV6 it was 1.11 fold enrichment (6-mer frequency, TF over GST control).

For the sequence ATTCCC, the binding signal with ERF is 1.28 fold enrichment (6-mer frequency, TF over GST control); with ETV3L it was 1.53 fold enrichment (6-mer frequency, TF over GST control); with ETS2 it was 1.25 fold enrichment (6-mer frequency, TF over GST control); with SPDEF, 1.37 fold enrichment (6-mer frequency, TF over GST control); with ETV7, 1.29 fold enrichment (6-mer frequency, TF over GST control); with ELF5, 1.5 fold enrichment (6-mer frequency, TF over GST control). Further, the binding signal in the assay with ETV3 was 1.51 fold enrichment (6-mer frequency, TF over GST control); with ETV6 it was 1.38 fold enrichment (6-mer frequency, TF over GST control).

Regarding TTCCGT, the binding signal with ERF is 1.61 fold enrichment (6-mer frequency, TF over GST control); with ETV3L it was 1.85 fold enrichment (6-mer frequency, TF over GST control); with ETS2, 1.94 fold enrichment (6-mer frequency, TF over GST control); with SPDEF, 1.91 fold enrichment (6-mer frequency, TF over GST control); with ETV7, 1.6 fold enrichment (6-mer frequency, TF over GST control); in the assay with ELF5 it was 2.76 fold enrichment (6-mer frequency, TF over GST control). Moreover, the binding signal with ETV3 is 2.16 fold enrichment (6-mer frequency, TF over GST control); with ETV6, 2.02 fold enrichment (6-mer frequency, TF over GST control).

As for TATATG, the binding signal in the assay with ERF was 1.48 fold enrichment (6-mer frequency, TF over GST control); in the assay with ETV3L it was 1.35 fold enrichment (6-mer frequency, TF over GST control); with ETS2, 1.38 fold enrichment (6-mer frequency, TF over GST control); in the assay with SPDEF, 1.29 fold enrichment (6-mer frequency, TF over GST control); in the assay with ETV7 it was 1.29 fold enrichment (6-mer frequency, TF over GST control); in the assay with ELF5, 1.39 fold enrichment (6-mer frequency, TF over GST control). Besides, the binding signal in the assay with ETV3 is 1.41 fold enrichment (6-mer frequency, TF over GST control); with ETV6 it was 1.34 fold enrichment (6-mer frequency, TF over GST control).
